# hNpr1 antagonist – human Npr1 receptor antagonism | P16066 | HEK293 hNpr1 GloSensor cGMP, ANP-stimulated luminescence | Potency, µM (top dose mostly 46.3 µM), without a hit: at the highest dose activity change, negative = inhibition, most hits filed as inhibitors | 1.6% of 76,000 active; calls by dose curve; note: nearly all actives have a fitted effect of over 60% in size
#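 HEK293 cells stably expressing human Npr1 and cGMP GloSensor pGS-40F, loaded 2 h with 2% GloSensor reagent, given compound 30 min at room temperature. Luminescence read before and 20 min after 0.1 nM hNppA.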
# HEK cytotox – kills HEK 293 cells; HEK 293 viability, ATP luminescence (CellTiter-Glo), 48-72 h; Potency, µM (series often up to 115 µM), without a hit: top-dose activity change, negative = cytotoxicity, usual class: inhibitors; 6.6% of 94,000 active; AID 1345083; note: nearly all actives have a fitted effect of over 60% in size
#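 HEK 293 cells at 250 cells/well were exposed to compounds by pintool transfer for 48 or 72 hr at 37 degree Celsius, 5% CO2. Viability was read as ATP-coupled luminescence with CellTiter-Glo after 10 min at room temperature.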
# FLuc inh – inhibitors of firefly (Photinus pyralis) luciferase | P08659 | purified P. pyralis luciferase, luminescence, biochemical | Potency, µM (doses to about 115 µM), hits mostly inhibitors | 2.5% of 76,000 active | AID 1347043; note: nearly all actives have a fitted effect of over 65% in size
#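 Cell-free enzyme assay, 10nM P. pyralis luciferase, luciferin and ATP each at 10uM. Inhibition profiled over a 6-point titration, read as luminescence.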
# GPT2 inh – blocks human glutamate pyruvate transaminase 2 | Recombinant GPT2, coupled pyruvate oxidase/HRP Amplex Red fluorescence | Potency, µM (highest dose often 57.7 µM), for the others: at the highest dose activity change, negative = inhibition, hits mostly inhibitors | 0.25% of 100,000 active | AID 1671188; note: nearly all actives have a fitted effect of over 60% in size
# Target sequence (Q8TD30 whole entry, looked up): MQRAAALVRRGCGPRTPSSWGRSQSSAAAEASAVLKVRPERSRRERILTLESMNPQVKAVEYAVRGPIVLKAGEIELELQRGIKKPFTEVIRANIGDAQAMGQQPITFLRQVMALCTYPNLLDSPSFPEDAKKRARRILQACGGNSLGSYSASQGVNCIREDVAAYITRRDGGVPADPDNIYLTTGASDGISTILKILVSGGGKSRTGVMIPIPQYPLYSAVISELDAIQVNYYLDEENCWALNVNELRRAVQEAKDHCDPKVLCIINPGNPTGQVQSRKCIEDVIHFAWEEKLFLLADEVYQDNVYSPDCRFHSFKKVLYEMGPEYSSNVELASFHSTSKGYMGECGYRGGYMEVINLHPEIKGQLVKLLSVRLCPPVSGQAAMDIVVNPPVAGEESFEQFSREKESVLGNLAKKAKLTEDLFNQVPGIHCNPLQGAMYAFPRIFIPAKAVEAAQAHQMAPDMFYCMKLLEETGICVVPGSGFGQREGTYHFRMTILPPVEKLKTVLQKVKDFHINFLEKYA
#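 GPT2 10ng/uL, a-KG 250uM, L-Ala 2mM, HEPES pH7.5 + 0.0001% Tween; 30 min RT. Then Amplex mix (PO/HRP/ThPP), 30 min RT dark, fluorescence. AOA 50uM used as positive control.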
# 3T3 cytotox – cytotoxic compounds in NIH 3T3 cells; NIH 3T3 viability, CellTiter-Glo ATP luminescence, 48-72 h; Potency, µM (highest dose often 96.7 µM), for inactives: at the highest dose activity change, negative = cytotoxicity, hits mostly inhibitors; 4.3% of 94,000 active; AID 1345082; note: nearly all actives have a fitted effect of over 55% in size
#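 ATP-dependent luminescence (CellTiter-Glo) served as the viability signal for NIH 3T3 cells treated with compound for 48 or 72 hr at 37 °C.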
# The depositor's hits bear a star; i = inactive; ? = inconclusive; / = not tested or not shown; [ ] = dose if it differs, or a comment. Hits are enriched below; roughly 10% of the tested compounds scored in any of these assays. Unless noted, calls come from the whole dose curve; as a rule, active = well fitted curve in the direction sought with a large enough effect; inconclusive = small, poorly fitted or top-dose-only effect, or another doubt; inactive = no such curve, though single readings can be large; an effect the other way counts as inactive or inconclusive. % is set by controls: 0 for no effect and ±100 for the full control effect; potency is the fitted concentration of half-maximal effect.
SMILES,hNpr1 antagonist,HEK cytotox,FLuc inh,GPT2 inh,3T3 cytotox
CCn1nccc1C(=O)Nc1cccc(-c2nnc3n2CCCC3)c1,0.4%,0.1%,i,i,-7.8%
COc1ccc2[nH]c(C[C@@H]3C[C@@H](C(C)C)[C@H](CNC(=O)c4cnccn4)C=C3C)nc2n1,-21.7%[70.6 µM],63.1µM*,i,2.9%[88.5 µM],100µM*
N#Cc1ccc(CNC(=O)[C@@H]2Cc3nc[nH]c3CN2Cc2ccc(C(F)(F)F)cc2)cc1,1.1%,-27.3%,i,i,-29.8%
COC[C@@H]1CCCN1Cc1cn(-c2ccccc2)nc1-c1ccc(OC)cc1F,9.0%,?,?,i,?
O=C(c1ccc(F)c(F)c1)N1CCC(n2cc(-c3nc(-c4ccccc4)no3)nn2)C1 (stereo not drawn),11.2µM*,39.8µM*,?,i,?
O=C(NCc1ccccc1)C1=NO[C@@H]2CN(Cc3ccc(O)c(Cl)c3)C[C@H]12,-12.7%[70.6 µM],70.8µM*,i,i,?
CC1Oc2ccc(NC(=O)c3cccc(F)c3)cc2CN(Cc2ccc3c(c2)OCO3)C1=O (stereo not drawn),-25.0%,39.8µM*,i,i,?
O=C(CCc1conc1-c1ccccc1F)NCc1cccc(Br)c1,0.8%,-20.9%,i,i,?
CCNC(=O)N1CC(Oc2cccc(-c3nc(-c4ccccc4)no3)c2)C1,3.6%,35.5µM*,i,2.7%,?
c1ccc(-c2cnc3n[nH]c(-c4ccc5c(c4)OCO5)c3n2)cc1,-21.1%[70.6 µM],?,i,-1.8%[88.5 µM],-14.9%[138 µM]
COc1cccc([S+](=O)([O-])N2CCc3nc(C)nc(-c4ccc(Cl)cc4)c3C2)c1,-0.3%,?,i,i,?
CC(=O)Nc1ccc(NC(=O)c2cc3n(n2)CC(c2ccc(Br)cc2)OC3)cc1 (stereo not drawn),?,?,?,-2.6%,?
Cc1ccn(CCC(=O)N[C@@H]2COCC[C@@H]2Oc2cccc(F)c2)n1,-5.4%,2.7%,i,1.0%,-3.3%
CCC1Oc2ccc(NC(=O)c3cccc(F)c3)cc2CN(Cc2ccccc2F)C1=O (stereo not drawn),-1.8%,35.5µM*,i,-22.4%,?
COc1ccc(NC(=O)N[C@H]2CO[C@H]3[C@@H]2OC[C@H]3OC(=O)Nc2ccc(OC)cc2)cc1,-2.2%,-9.3%,?,2.8%,i
COc1cccc(-c2ccc(CN3CCCC(NC(=O)C(C)(C)C)C3)cc2)c1 (stereo not drawn),/,50.1µM*,/,-31.8%,?
COCCNC(=O)[C@@H](C)C1CC[C@@]2(C)CC[C@H](NC(=O)c3ccc(C#N)cc3)[C@@H](C)[C@@H]2[C@H]1O (stereo partly drawn),4.2%,-13.0%,i,-7.8%,-14.7%
O=C(c1ccccc1Cl)N1CCc2nc(-c3ccc(Cl)cc3)nc(-c3ccccc3)c2C1,-2.1%,25.1µM*,?,-15.8%,?
c1cc(CNC[C@H]2Cn3cc(-c4ccc5c(c4)OCCCO5)nc3CO2)ccn1,-1.9%[70.6 µM],-17.7%[172 µM],44.7µM*,-9.2%[88.5 µM],-19.7%[138 µM]
O=C([C@@H]1C[C@H](c2ccc(F)cc2)N(Cc2ccccc2Cl)C1)N1CC(O)C1,-12.6%[70.6 µM],70.8µM*,i,-8.4%[88.5 µM],89.1µM*
COCC1(C(=O)N2CCC3(CC2)C(=O)N(C)c2ccccc23)CCC1,3.8%,?,i,-11.8%,-5.6%
Cc1cc(-c2ccnc(-c3nnc(C)n3-c3ccccc3)c2)ccn1,-0.4%[70.6 µM],44.7µM*,i,4.9%[88.5 µM],25.1µM*
O=C(c1cccnc1)N1CCC2(CNS(=O)(=O)c3cnccc3O2)C1 (stereo not drawn),/,i,/,i,i
C#CCNC(=O)c1nc(-c2ccc(Cl)nc2)c2ccccn12,/,50.1µM*,/,-11.8%,?
Cc1ccc(Nc2ccnc(N3CCC(NC(=O)c4ccccc4C)CC3)n2)cc1,/,35.5µM*,/,3.4%,25.1µM*
SMILES,hNpr1 antagonist,HEK cytotox,FLuc inh,GPT2 inh,3T3 cytotox
CC(C)c1ccc(N2CC(C(=O)N(C)Cc3cnccn3)CC2=O)cc1 (stereo not drawn),0.6%,i,i,i,0.3%
Cc1ccc(NC(=O)N2CCc3c(C(=O)NC(C)C)cccc32)cc1,0.562µM*,?,0.316µM*,i,?
CNc1nccc(N2CCC(CC(=O)N(C)Cc3cn(C)nc3C)CC2)n1,-5.0%,?,i,i,?
CCC(=O)N1CCc2c(C(=O)Nc3cc(OC)cc(OC)c3)cccc21,-1.2%,-3.9%,i,0.8%,i
CN(Cc1cccc(CCN)c1)Cc1cccc2ncccc12,-4.1%,44.7µM*,i,2.3%,?
CC(C)c1ccc(NC2=N[C@H]3[C@@H](O)[C@H](O)C[C@H](C(=O)NCCN4CCOCC4)[C@H]3S2)cc1,3.2%,-20.2%,?,0.2%,-14.5%
Cc1nc(CCC(=O)N2CCn3nc(C(=O)Nc4ccccc4)cc3C2)n[nH]1,-1.1%,-23.4%,28.2µM*,-23.1%,-7.3%
Cc1cc(CN2CCC(Cc3ccc(F)cc3)CC2)n(C)n1,?,39.8µM*,i,-11.8%,?
O=C(NCc1cccs1)c1nc2cccnc2n(C2CC2)c1=O,/,-10.4%[172 µM],/,?,-24.1%[138 µM]
O=C(C1CCOCC1)N1CCC(Oc2ccccc2-c2nc(-c3ccccc3)no2)C1 (stereo not drawn),2.0%,31.6µM*,i,i,?
O=C(NCc1ccccc1)c1ccccc1OC1CN(Cc2cccc(F)c2)C1,-16.2%,28.2µM*,i,i,?
O=C(CC(c1ccccc1)c1cn(Cc2ccccc2)c2ccc([N+](=O)[O-])cc12)N1CCOCC1 (stereo not drawn),?,?,i,i,?
CCC1=C(C(=O)OC)C(c2ccccc2Cl)N2C(CC(=O)NCC3CC3)=CSC2=N1 (stereo not drawn),?,?,i,?,-25.6%
O=C(Nc1cccc(F)c1)[C@@H]1C[C@@H](c2cccc(C(F)(F)F)c2)N(CC2CCOCC2)C1,-15.3%,22.4µM*,i,-3.8%,20µM*
Cc1ccc(C)c(S(=O)(=O)N2CCCC(CO)(Cc3cccc(Cl)c3)C2)c1 (stereo not drawn),-14.8%,?,i,1.0%,?
O=c1[nH]c(C2CCCN(Cc3cccc(-c4cccs4)c3)C2)nc2ccc(F)cc12 (stereo not drawn),?,31.6µM*,i,-2.9%,31.6µM*
Cc1ccc(-c2cccc(CN3CCCC3C(=O)NCC3CC3)c2)cc1Cl (stereo not drawn),/,31.6µM*,/,/,?
CCOc1cc(C(=O)NC2CCN(c3cc(-c4cccs4)[nH]n3)C2)cc(OCC)c1OCC (stereo not drawn),-4.4%,44.7µM*,i,-21.1%,?
O=C(NC[C@H]1COCc2nc3cc(F)ccc3n21)c1ccccc1,4.4%[70.6 µM],-9.3%[172 µM],i,4.4%[88.5 µM],-16.4%[138 µM]
CCOc1ncccc1C(=O)N[C@H](c1cncc(OC)c1)C1CC(O)C1 (stereo partly drawn),2.1%,-1.7%,i,-11.5%,-4.1%
COc1ccc(-c2ncc3c(n2)OCCN(C)C3=O)cc1OC,1.5%[70.6 µM],i,39.8µM*,-13.8%[88.5 µM],?
